From PubChem BioAssay (NCATS)

Test: High-throughput drug toxicity screening in the BPDCN cell line Cal-1 (AID 1224825)
Settings: Cal-1 BPDCN cell viability, qHTS; at 45.8 µM (top of the series) unless noted
Text: Blastic plasmacytoid dendritic cell neoplasm (BPDCN) is a rare, aggressive and largely incurable hematologic malignancy originating from plasmacytoid dendritic cells (pDCs). Although an initial response to chemotherapy is common, BPDCN prognosis is extremely poor and most patients relapse with drug-resistant disease leading to a median overall survival of ~1 year after diagnosis. To explore novel potential therapeutic strategies in BPDCN, we performed a high-throughput drug toxicity screening in BPDCN cell liens, using of a library of 1,912 small molecules, enriched for compounds that are either approved or in early stages of development for cancer therapy.
A total of 500 exponentially growing Cal-1 cells were seeded per well in 5 uL of media (RPMI + Glutamine, without phenol red plus10% FBS and 1X Pen/Strep) into 1536-well solid white high base tissue culture treated Greiner One Bio Plates (789173-F), using a multidrop combi dispenser and a small sterile cassette. Compounds and controls totaling 23nL per well (negative control DMSO and positive control 9.2 uM Bortezomib-final) were immediately added to the plates using a 1536 head pin tool from Kalypsys. The plates were then covered with stainless steel gasket lids from Kalypsys and incubated for 48 hours at 37C under 95% relative humidity with 5% CO2. After 48 hours, the plates were removed and allowed to reach room temperature before 3 uL of Cell Titer Glo reagent (Promega) were added using an Aurora Flying Reagent Dispenser Bioraptor. The plates were then spun at 1000 rpms to remove bubbles and incubated for 15 minutes at room temperature before reading on a ViewLux using a luminescent filter with a 10 second exposure. The relative luciferase units were used to calculated percent activity using DMSO as 100% and Bortezomib as 0%.

| SMILES | viability (% of control) |
| --- | --- |
| CC1=CC(=O)c2ccccc2C1=O | 1.39% |
| CC(=O)[C@H]1CC[C@H]2[C@@H]3CC=C4C[C@@H](O)CC[C@]4(C)[C@H]3CC[C@]12C | 107% |
| CC(=O)CC(c1ccccc1)c1c(O)c2ccccc2oc1=O (stereo not given) | 60.3% |
| CC(C)(C)NC(=O)[C@H]1CC[C@H]2[C@@H]3CC[C@H]4NC(=O)C=C[C@]4(C)[C@H]3CC[C@]12C | 4.87% |
| C[C@]12C=CC(=O)C=C1CC[C@@H]1[C@@H]2C(=O)C[C@@]2(C)[C@H]1CC[C@]2(O)C(=O)CO | 86.4% [at 23.2 µM] |
| CO[C@@]12[C@H](COC(N)=O)C3=C(C(=O)C(C)=C(N)C3=O)N1C[C@@H]1N[C@@H]12 | 2.42% |
| CCCc1nc(C)c2c(=O)[nH]c(-c3cc(S(=O)(=O)N4CCN(CC)CC4)ccc3OCC)nn12 | 4.45% |
| Cn1c(=O)c2c(ncn2CC(O)CO)n(C)c1=O (stereo not given) | 100% |
| CCC(=O)O[C@]1(C(=O)CCl)[C@@H](C)C[C@H]2[C@@H]3CCC4=CC(=O)C=C[C@]4(C)[C@@]3(F)[C@@H](O)C[C@@]21C | 47.1% |
| CCN1CCCC1CNC(=O)c1cc(S(N)(=O)=O)ccc1OC (stereo not given) | 82.8% |
| Cc1cc(NS(=O)(=O)c2ccc(N)cc2)no1 | 82.3% |
| Nc1nc(N)c2nc(CNc3ccc(C(=O)NC(CCC(=O)O)C(=O)O)cc3)cnc2n1 (stereo not given) | 9.27% |
| NS(=O)(=O)c1cc2c(cc1Cl)NC(C(Cl)Cl)NS2(=O)=O (stereo not given) | 94.1% |
| COc1ccccc1OCC(O)COC(N)=O (stereo not given) | 124% |
| CNC(=O)c1cc(Oc2ccc(NC(=O)Nc3ccc(Cl)c(C(F)(F)F)c3)cc2)ccn1 | 9.69% |
| NCCCC(O)(P(=O)(O)O)P(=O)(O)O | 97.8% |
| OCc1ccc(-c2nn(Cc3ccccc3)c3ccccc23)o1 | 104% |
| Nc1nc(=S)c2[nH]cnc2[nH]1 | 7.77% |
| Clc1ccccc1CN1CCc2sccc2C1 | 45.9% |
| O=c1oc2c(O)c(O)cc3c(=O)oc4c(O)c(O)cc1c4c23 | 131% |

| SMILES | viability (% of control) |
| --- | --- |
| CCn1cc(C(=O)O)c(=O)c2cc(F)c(N3CCNCC3)nc21 | 114% |
| CCOC(=O)[C@H](CCc1ccccc1)N[C@H]1CS[C@H](c2cccs2)CN(CC(=O)O)C1=O | 14% |
| COc1ccc(-c2ccc3cc(C(=O)O)ccc3c2)cc1C12CC3CC(CC(C3)C1)C2 | 112% |
| COc1cc2c(Nc3ccc(Br)cc3F)ncnc2cc1OCC1CCN(C)CC1 | 5.58% |
| COc1ccc2cc3[n+](cc2c1OC)CCc1cc2c(cc1-3)OCO2 | 7.43% |
| COC(c1ccccc1)(c1ccccc1)[C@H](Oc1nc(C)cc(C)n1)C(=O)O | 121% |
| COCCCOc1cc(C[C@@H](C[C@H](N)[C@@H](O)C[C@H](C(=O)NCC(C)(C)C(N)=O)C(C)C)C(C)C)ccc1OC | 113% |
| CCC(=O)O[C@]1(C(=O)SCF)[C@H](C)C[C@H]2[C@@H]3C[C@H](F)C4=CC(=O)C=C[C@]4(C)[C@@]3(F)[C@@H](O)C[C@@]21C | 52.2% |
| C[C@@H](NCCCc1cccc(C(F)(F)F)c1)c1cccc2ccccc12 | 110% |
| COc1nc(N)nc2c1ncn2[C@@H]1O[C@H](CO)[C@@H](O)[C@@H]1O | 78% |
| CS(=O)(=O)c1ccc([C@@H](O)[C@@H](CO)NC(=O)C(Cl)Cl)cc1 | 86.4% |
| CCOC(=O)c1ccc(C#Cc2ccc3c(c2)C(C)(C)CCS3)nc1 | 47% |
| C1CCC(C(CC2CCCCN2)C2CCCCC2)CC1 (stereo not given) | 5.18% |
| COc1cc2nc(N3CCCN(C)CC3)nc(NC3CCN(Cc4ccccc4)CC3)c2cc1OC | 4.13% |
| N[C@@H](C(=O)N[C@@H]1C(=O)N2C(C(=O)O)=C(Cl)CS[C@H]12)c1ccccc1 | 108% |
| CCOc1cc(N)c(Cl)cc1C(=O)NCC1CN(Cc2ccc(F)cc2)CCO1 (stereo not given) | 98.6% |
| CN1CCCC(n2nc(Cc3ccc(Cl)cc3)c3ccccc3c2=O)CC1 (stereo not given) | 7.4% |
| O=C(O)c1cccnc1 | 87.6% |
| COc1c(N2CCNC(C)C2)c(F)cc2c(=O)c(C(=O)O)cn(C3CC3)c12 (stereo not given) | 78% |
| CCCCCCNC(=O)n1cc(F)c(=O)[nH]c1=O | 33.8% |
